Records with an inconclusive call do not appear. Activity calls are given as the source filed them. Unless noted, the call rests on the fitted dose curve; in most records, active means well fitted curve in the direction sought with a large enough effect; inconclusive means small, poorly fitted or top-dose-only effect, or another doubt; inactive means no such curve, though single readings can be large; an effect the other way counts as inactive or inconclusive.
Experiments:
[1] = biological target: Glucocorticoid receptor (Homo sapiens) (UniProt P04150); test: GR-GFP Redistribution (AID 450;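 active means compounds whose dose series gives a full or clear partial fitted curve of increased nuclear translocation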; further: potency means the concentration at half of the fitted maximal effect); conditions: U2OS GR-GFP nuclear translocation, laser cytometry, 2 h
[2] = biological target: Glucocorticoid receptor (Homo sapiens) (UniProt P04150); test: GR-EFC Redistribution (AID 451; calls by dose curve; further: potency means the concentration at half of the fitted maximal effect); conditions: CHO-K1 GR-EFC translocation, beta-gal luminescence, 2 h
Outline: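 CHO-K1 cells stably expressing nuclear-localized β-gal enzyme acceptor and GR fused C-terminally to the enzyme donor fragment; ligand-driven nuclear translocation restores β-gal by complementation. Compounds titrated up to 46 uM final, 2 h at 37 °C; luminescence read.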

[3] = biological target: Mitogen-activated protein kinase 10 (Mus musculus) (UniProt Q61831); test: JNK3 AlphaScreen Assay (AID 530; active means well fitted curve in either direction with a large enough effect, not every such curve was filed as active;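 further: kinase came from lysate of stimulated human HepG2 cells; signal reports phosphorylation of biotinylated GST-cJun 1-79 at Ser73 with 10 µM ATP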); conditions: JNK3 lysate, c-Jun phosphorylation; series mostly up to 57.1 µM
Outline: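 Biotinylated GST-cJun(1-79) served as substrate for JNK3 in HepG2 lysates stimulated with IL-1beta and TNF-alpha. ATP was 10 uM final, pH 7.6. Ser73 phosphorylation was quantified by AlphaScreen (680 nm excitation).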

[4] = biological target: 3',5'-cyclic-AMP phosphodiesterase 4B (Homo sapiens) (UniProt Q07343); test: qHTS Assay for Inhibitors of PDE-IV (AID 607; active means well fitted activation curve with a large enough effect in the main read-out, with a control signal flat, not every such curve was filed as active); conditions: HEK293 ACTOne CNG channel cells, membrane potential fluorescence; series mostly up to 22.9 µM
Outline: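 ACTOne HEK293 cells carry a modified cAMP-gated CNG channel and express endogenous PDE4; plated 1000 cells/well, compounds up to 22.9 uM final. Membrane-potential dye fluorescence (ex 535/em 590) was read; parental cells received 10 uM forskolin + 100 uM RO 20-1724.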

[5] = biological target: DNA dC->dU-editing enzyme APOBEC-3G (Homo sapiens) (UniProt Q9HC16); test: qHTS for inhibitors of Vif-A3G interactions: Validation (AID 588379); conditions: Vif-A3G protein interaction assay; series mostly up to 46.1 µM
Outline: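 Yellow fluorescence (Ex 488, Em 500-530) of Vif-coexpressing HeLa A3G-eYFP cells, scanned by Acumen cytometer, reports blocked A3G degradation. Cells plated at 700/well overnight at 37 deg C before compound addition, then a further overnight compound incubation at 37 deg C.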

[6] = tested on: Zika virus NS2B-NS3 protease; test: Primary screen GU AMC qHTS for Zika virus inhibitors (AID 1347154); conditions: Zika NS2B-NS3 unlinked protease, AMC fluorogenic substrate; series mostly up to 54.1 µM; further: nearly all actives have a fitted effect of over 70% in size
Outline: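 Unlinked Zika NS2B hydrophilic domain/NS3 protease domain noncovalent complex (25 nM final) in 10 mM Tris-HCl pH 8.0, 0.01% Tween 20, with AMC peptide substrate. Fluorescence (ex 340, em 450 nm) change over 15 min, room temperature; percent inhibition fitted to 4-parameter Hill equation.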

[7] = biological target: Cytochrome P450 3A4 (Homo sapiens) (UniProt P08684); test: qHTS Assay for Inhibitors and Substrates of Cytochrome P450 3A4 (AID 884); conditions: recombinant CYP3A4, Luciferin-PPXE luminescence; series mostly up to 57.1 µM; further: potency means the concentration at half of the fitted maximal effect; nearly all actives have a fitted effect of over 50% in size
Outline: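 Luminescent readout of luciferin produced by CYP3A4 (20 nM) dealkylation of Luciferin-PPXE, 25 uM (its KM). NADPH-driven reaction ran 60 min at RT after 10 min compound preincubation; data scaled to 57 uM ketoconazole as 100% inhibition.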

[8] = biological target: Cytochrome P450 3A4 (Homo sapiens) (UniProt P08684); test: qHTS Assay for Activators of Cytochrome P450 3A4 (AID 885); conditions: recombinant CYP3A4, Luciferin-PPXE luminescence, 60 min; series mostly up to 57.1 µM; further: nearly all actives have a fitted effect of over 65% in size
Outline: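 CYP3A4 activity: Luciferin-PPXE O-dealkylation, 25uM substrate, 200mM KPO4, RT throughout. Read-out is luciferase luminescence; higher values reflect activation.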

[9] = biological target: Cytochrome P450 1A2 (Homo sapiens) (UniProt P05177); test: p450-cyp1a2 (AID 410; calls by dose curve; further: potency means the concentration at half of the fitted maximal effect); conditions: recombinant CYP1A2, luciferin-ME demethylation, luminescence; series mostly up to 57 µM
Outline: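 20nM CYP1A2, 100uM Luciferin-ME (=Km), 100mM KPO4; cpd 10 min RT; +NADPH regen, 60 min RT; stop/detect 20 min; luminescence. Normalized to furafylline 57 uM = full inhibition.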

[10] = biological target: Ubiquitin carboxyl-terminal hydrolase 1 (Homo sapiens) (UniProt O94782); test: Inhibitors of USP1/UAF1: Pilot qHTS (AID 504865); conditions: purified USP1/UAF1, Ub-rhodamine cleavage fluorescence; series mostly up to 114 µM;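 further: rhodamine fluorescence freed from ubiquitin-rhodamine substrate followed over time; top concentration of the series differs between compounds; nearly all actives have a fitted effect of over 35% in size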
Outline: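 1nM USP1/UAF1 + cpd, 15 min RT; start w/ Ub-Rho 150nM final; kinetic FL 480/540 nm, 6 reads q60 s. Buffer 50mM HEPES pH 7.8, 0.5mM EDTA, 1mM TCEP, 0.01% Tween-20, 0.1 mg/ml BSA.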

[11] = Confirmatory screen GU Rhodamine qHTS for Zika virus inhibitors qHTS (AID 1347157); conditions: purified enzyme assay, Rhodamine110 substrate fluorescence, 15 min; series mostly up to 114 µM; further: nearly all actives have a fitted effect of over 70% in size; further: potency means the concentration at half of the fitted maximal effect
Outline: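 Percent inhibition derives from the 15-min fluorescence change (ex 480, em 540 nm), normalized to no-enzyme and no-inhibitor wells. Reactions contained 25 nM NS2B-NS3 complex and 1.5 microM substrate in 10 mM Tris-HCl pH 8.0.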

[12] = ZIKV-mCherry secondary qHTS for Zika virus inhibitors (AID 1347158); conditions: Vero cells, ZIKV-mCherry infection imaging, 48-72 h; series mostly up to 49.2 µM; further: top concentration of the series differs between compounds
Outline: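 Read-out is percent infection: mCherry-positive Vero cells (nuclear-proximal intensity >450 RFU, 3 SD above negative controls) counted by high-content imaging of Hoechst-stained, PFA-fixed wells after 48-72 h with ZIKV-mCherry at MOI 1 and compound.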

[13] = Confirmatory screen NINDS Rhodamine qHTS for Zika virus inhibitors (AID 1347161); conditions: purified enzyme assay, Rhodamine110 substrate fluorescence, 15 min; series mostly up to 114 µM; further: potency means the concentration at half of the fitted maximal effect; nearly all actives have a fitted effect of over 60% in size
Outline: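 Aprotinin served as in-plate control. Conditions: 25 nM linked NS2B-NS3, pH 8.0 Tris buffer, titrated compounds, 15 min preincubation and 15 min reaction with 1.5 microM Rhod110 substrate at room temperature.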

[14] = tested on: Zika virus NS2B-NS3 protease (linked); test: 384 well plate NINDS AMC confirmatory qHTS for Zika virus inhibitors (AID 1347163); conditions: Recombinant NS2B-NS3 protease, Ac-VKTGKR-AMC fluorescence; series mostly up to 1 mM; further: potency means the concentration at half of the fitted maximal effect; nearly all actives have a fitted effect of over 50% in size
Outline: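 Enzyme (5, 30 or 60 nM final) first met test compounds for ~15 min. The AMC-tagged peptide Ac-VKTGKR-AMC followed at 30 microM. Fluorescence was then recorded at 25 min and scaled against no-enzyme and no-inhibitor wells.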

[15] = Confirmation and Secondary Assay for Modulators of Hemoglobin Beta Chain Splicing at IVS2 654 locus (AID 910); conditions: HeLa EGFP-654 splicing reporter, GFP fluorescence, 48 h; series mostly up to 46.1 µM;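 further: per-well total GFP intensity by laser scanning cytometry after 2-day treatment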
Outline: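 HeLa cells stably carrying EGFP interrupted by mutant beta-globin IVS2-654 intron (CMV-driven) were treated with compound for 2 days at 37C; corrected splicing was scored as total peak GFP intensity per well (488 nm excitation, 500-520 nm emission).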

[16] = Confirmation and Secondary Assay for Modulators of Hemoglobin Beta Chain Splicing at IVS2 705 locus (AID 930); conditions: HeLa EGFP-705 splicing reporter, GFP fluorescence, 48 h; series mostly up to 46.1 µM;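 further: HeLa cells stably expressing the EGFP-705 splicing reporter; GFP fluorescence per well restored by corrected splicing of the IVS2-705 intron in EGFP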
Outline: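 Splice-correction reporter: EGFP cDNA split by beta-globin intron 2 bearing the 705 mutation, stably in HeLa. Compound incubation 2 days, 37C; fluorescent objects 5-250 µm summed per well.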

[17] = qHTS for Inhibitors of the vitamin D receptor (VDR): Hit Validation using a Texas Red Assay (AID 602201); conditions: VDR coregulator binding, Texas Red fluorescence polarization; agonist-bound VDR ligand-binding domain; further: potency means the concentration at half of the fitted maximal effect
Outline: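 Fluorescence polarization (Ex 595/Em 615 nm) of Texas Red (7 nM) with 1.5 uM VDR-LBD and LG19078 (final concentrations). Compounds were incubated for 2 hours at room temperature.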

[18] = biological target: Cytochrome P450 2C9 (Homo sapiens) (UniProt P11712); test: qHTS Assay for Inhibitors and Substrates of Cytochrome P450 2C9 (AID 883); conditions: recombinant CYP2C9, luciferin-H luminescence, 60 min; series mostly up to 57.1 µM; further: potency means the concentration at half of the fitted maximal effect; nearly all actives have a fitted effect of over 60% in size
Outline: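 CYP2C9 deoxyluciferin hydroxylation, 37C, 60 min with NADPH regeneration; 10nM enzyme, 100uM Luciferin-H (KM). Glo detection reagent stopped reaction; luminescence normalized to sulphaphenazole (57uM) full inhibition.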

[19] = biological target: Cytochrome P450 2D6 (Homo sapiens) (UniProt P10635); test: qHTS Assay for Inhibitors and Substrates of Cytochrome P450 2D6 (AID 891); conditions: recombinant CYP2D6, luciferin-ME EGE luminescence; series mostly up to 57.1 µM;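 further: luciferin methyl ether substrate demethylated by CYP2D6 with NADPH regeneration; nearly all actives have a fitted effect of over 60% in size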
Outline: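 Luminescent read-out of luciferin formed by 5 nM human CYP2D6 demethylating 30 uM Luciferin-ME EGE (Km level) over 60 min at room temperature after NADPH regeneration addition. Data normalized to full inhibition by 1.43 uM quinidine.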

Measured: Potency

Cytochrome P450 3A4 (Homo sapiens), sequence (P08684 whole entry, looked up): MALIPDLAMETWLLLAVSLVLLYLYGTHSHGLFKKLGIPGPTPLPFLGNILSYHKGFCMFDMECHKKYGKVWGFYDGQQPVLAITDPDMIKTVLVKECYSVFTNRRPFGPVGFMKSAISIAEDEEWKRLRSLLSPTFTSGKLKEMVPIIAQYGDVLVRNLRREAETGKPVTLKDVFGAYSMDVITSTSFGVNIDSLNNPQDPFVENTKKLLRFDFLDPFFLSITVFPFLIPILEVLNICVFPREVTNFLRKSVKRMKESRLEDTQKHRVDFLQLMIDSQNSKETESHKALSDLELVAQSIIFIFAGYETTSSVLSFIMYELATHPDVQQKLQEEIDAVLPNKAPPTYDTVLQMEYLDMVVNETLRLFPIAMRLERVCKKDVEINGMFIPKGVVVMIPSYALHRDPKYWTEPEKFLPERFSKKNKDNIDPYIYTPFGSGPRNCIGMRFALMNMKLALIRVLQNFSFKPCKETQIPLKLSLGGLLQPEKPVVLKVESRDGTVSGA
3',5'-cyclic-AMP phosphodiesterase 4B (Homo sapiens), sequence (Q07343 whole entry, looked up): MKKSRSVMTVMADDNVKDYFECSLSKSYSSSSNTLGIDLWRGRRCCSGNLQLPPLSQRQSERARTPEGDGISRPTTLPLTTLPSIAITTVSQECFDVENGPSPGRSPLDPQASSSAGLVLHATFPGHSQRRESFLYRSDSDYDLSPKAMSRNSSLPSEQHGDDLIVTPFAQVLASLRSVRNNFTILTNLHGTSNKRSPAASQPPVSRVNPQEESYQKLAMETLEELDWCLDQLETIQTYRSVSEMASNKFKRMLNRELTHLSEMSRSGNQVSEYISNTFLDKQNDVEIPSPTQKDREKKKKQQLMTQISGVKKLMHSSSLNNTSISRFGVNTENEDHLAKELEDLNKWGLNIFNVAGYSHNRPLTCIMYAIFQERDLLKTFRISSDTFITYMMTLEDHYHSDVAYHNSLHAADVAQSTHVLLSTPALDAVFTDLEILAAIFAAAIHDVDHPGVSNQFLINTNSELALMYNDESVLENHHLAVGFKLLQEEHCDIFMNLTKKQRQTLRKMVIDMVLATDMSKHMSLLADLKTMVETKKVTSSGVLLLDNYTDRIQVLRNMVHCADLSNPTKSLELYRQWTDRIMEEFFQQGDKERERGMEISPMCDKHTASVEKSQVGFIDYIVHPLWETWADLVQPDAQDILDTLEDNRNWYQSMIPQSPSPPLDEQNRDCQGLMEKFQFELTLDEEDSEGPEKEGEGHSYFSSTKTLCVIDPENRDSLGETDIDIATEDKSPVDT
DNA dC->dU-editing enzyme APOBEC-3G (Homo sapiens), sequence (Q9HC16 whole entry, looked up): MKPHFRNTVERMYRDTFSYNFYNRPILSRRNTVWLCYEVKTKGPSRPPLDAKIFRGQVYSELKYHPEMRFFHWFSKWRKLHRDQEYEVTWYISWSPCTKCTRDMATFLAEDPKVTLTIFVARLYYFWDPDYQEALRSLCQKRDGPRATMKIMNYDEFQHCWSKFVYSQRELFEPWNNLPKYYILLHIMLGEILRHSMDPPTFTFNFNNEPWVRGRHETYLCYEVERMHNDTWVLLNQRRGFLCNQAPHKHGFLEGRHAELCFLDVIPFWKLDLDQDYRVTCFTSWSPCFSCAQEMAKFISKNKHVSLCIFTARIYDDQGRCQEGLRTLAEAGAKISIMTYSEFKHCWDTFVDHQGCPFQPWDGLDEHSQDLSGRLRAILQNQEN
Cytochrome P450 1A2 (Homo sapiens), sequence (P05177 whole entry, looked up): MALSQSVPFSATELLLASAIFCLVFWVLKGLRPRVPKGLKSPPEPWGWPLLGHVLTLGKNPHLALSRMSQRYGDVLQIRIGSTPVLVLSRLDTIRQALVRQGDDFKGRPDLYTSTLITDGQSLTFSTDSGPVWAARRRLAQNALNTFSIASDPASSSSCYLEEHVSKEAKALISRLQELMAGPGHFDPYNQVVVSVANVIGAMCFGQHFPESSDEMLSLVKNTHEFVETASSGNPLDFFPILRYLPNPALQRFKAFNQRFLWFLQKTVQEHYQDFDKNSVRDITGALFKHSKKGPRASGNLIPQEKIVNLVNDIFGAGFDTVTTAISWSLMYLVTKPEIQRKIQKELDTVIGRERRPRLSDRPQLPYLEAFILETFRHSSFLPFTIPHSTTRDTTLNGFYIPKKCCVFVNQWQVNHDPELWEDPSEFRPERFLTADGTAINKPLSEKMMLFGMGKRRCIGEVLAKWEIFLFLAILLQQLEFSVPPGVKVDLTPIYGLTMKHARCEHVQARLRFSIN
Glucocorticoid receptor (Homo sapiens), sequence (P04150 whole entry, looked up, the tested form may be a part): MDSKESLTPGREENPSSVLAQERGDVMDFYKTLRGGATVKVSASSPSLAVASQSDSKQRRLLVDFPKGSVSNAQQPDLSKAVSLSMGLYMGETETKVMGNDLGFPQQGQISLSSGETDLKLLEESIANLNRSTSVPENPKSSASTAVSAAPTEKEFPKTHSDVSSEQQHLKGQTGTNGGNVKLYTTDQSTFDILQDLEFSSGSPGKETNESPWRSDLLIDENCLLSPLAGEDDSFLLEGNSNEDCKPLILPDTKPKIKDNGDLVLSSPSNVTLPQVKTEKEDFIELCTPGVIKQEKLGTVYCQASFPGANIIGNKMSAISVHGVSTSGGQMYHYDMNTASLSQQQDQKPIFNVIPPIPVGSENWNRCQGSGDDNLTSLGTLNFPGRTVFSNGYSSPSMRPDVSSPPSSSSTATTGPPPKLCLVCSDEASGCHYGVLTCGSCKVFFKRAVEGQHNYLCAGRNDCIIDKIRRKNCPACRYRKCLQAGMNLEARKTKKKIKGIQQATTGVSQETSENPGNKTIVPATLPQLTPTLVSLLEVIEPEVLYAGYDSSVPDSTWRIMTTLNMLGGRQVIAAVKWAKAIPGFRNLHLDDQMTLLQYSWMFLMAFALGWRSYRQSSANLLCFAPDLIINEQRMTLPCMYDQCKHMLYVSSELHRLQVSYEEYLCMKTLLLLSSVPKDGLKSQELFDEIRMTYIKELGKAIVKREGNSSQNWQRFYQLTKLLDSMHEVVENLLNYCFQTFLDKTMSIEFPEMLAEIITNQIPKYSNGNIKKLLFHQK
Ubiquitin carboxyl-terminal hydrolase 1 (Homo sapiens), sequence (O94782 whole entry, looked up): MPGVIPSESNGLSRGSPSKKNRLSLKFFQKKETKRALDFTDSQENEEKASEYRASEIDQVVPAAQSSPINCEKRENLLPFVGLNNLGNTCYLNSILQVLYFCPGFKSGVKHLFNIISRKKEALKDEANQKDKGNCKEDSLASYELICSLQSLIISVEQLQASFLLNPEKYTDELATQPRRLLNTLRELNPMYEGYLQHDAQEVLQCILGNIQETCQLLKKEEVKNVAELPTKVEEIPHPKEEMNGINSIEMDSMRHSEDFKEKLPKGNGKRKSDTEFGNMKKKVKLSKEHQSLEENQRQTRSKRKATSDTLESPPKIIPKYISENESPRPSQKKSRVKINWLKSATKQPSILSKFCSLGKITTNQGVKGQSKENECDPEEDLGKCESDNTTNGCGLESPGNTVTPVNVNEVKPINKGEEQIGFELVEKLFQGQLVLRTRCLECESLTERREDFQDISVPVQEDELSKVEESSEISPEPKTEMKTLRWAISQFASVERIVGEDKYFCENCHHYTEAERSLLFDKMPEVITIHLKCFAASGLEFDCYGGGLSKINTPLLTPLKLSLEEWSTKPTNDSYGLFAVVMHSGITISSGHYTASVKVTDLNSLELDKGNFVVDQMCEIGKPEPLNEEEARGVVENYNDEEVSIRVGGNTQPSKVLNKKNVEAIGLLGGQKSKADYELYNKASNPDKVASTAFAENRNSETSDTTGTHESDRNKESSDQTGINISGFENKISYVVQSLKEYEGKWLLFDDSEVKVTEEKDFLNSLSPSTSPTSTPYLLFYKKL
Cytochrome P450 2C9 (Homo sapiens), sequence (P11712 whole entry, looked up): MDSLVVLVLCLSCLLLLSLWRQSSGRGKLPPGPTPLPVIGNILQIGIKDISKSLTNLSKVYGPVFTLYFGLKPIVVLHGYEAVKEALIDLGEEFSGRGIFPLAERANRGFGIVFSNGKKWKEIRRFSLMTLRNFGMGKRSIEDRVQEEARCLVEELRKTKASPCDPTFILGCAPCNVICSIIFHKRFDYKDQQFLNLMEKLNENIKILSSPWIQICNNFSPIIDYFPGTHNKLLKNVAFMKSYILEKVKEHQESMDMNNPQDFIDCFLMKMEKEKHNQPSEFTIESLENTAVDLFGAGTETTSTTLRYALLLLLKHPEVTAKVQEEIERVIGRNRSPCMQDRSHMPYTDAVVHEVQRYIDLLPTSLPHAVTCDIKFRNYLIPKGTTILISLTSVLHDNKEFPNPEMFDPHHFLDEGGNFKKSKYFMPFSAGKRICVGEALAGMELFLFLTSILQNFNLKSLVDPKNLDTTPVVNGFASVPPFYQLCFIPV
Cytochrome P450 2D6 (Homo sapiens), sequence (P10635 whole entry, looked up): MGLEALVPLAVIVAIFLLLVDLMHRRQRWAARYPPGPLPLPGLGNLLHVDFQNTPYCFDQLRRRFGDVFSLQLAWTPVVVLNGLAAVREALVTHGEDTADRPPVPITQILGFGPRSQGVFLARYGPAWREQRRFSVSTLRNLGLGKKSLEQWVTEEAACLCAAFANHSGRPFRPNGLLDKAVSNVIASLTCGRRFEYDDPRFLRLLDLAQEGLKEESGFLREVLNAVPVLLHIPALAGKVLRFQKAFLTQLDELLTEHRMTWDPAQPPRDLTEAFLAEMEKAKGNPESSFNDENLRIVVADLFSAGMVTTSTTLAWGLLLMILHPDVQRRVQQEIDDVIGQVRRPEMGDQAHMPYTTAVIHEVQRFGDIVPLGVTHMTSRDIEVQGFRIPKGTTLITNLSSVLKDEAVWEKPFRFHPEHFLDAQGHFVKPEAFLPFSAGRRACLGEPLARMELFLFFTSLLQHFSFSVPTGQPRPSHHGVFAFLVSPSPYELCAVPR

O=C(O)COc1cccc(-c2ocnc2-c2nc(-c3ccccc3)c(-c3ccccc3)o2)c1
inactive: [1] > 46 µM | [2] > 46 µM | [3] | [4] | [5] | [6]

CCCCCS(=O)(=O)CCCCCCCCCCn1c(-c2ccc(O)cc2)c(C)c2cc(O)ccc21
active: [7] 0.631 µM
inactive: [8] | [6]

N#C[C@H](Cc1ccc(O)cc1)c1ccc(O)cc1
active: [9] 12.6 µM
inactive: [3] | [4] | [8] | [10] | [5] | [6]

COc1ccccc1CC(=N)N1C[C@@H]2C(=O)CCC(c3ccccc3)(c3ccccc3)[C@@H]2C1
inactive: [1] > 46 µM | [2] > 46 µM | [3] | [8] | [5] | [6]
active: [7] 3.16 µM

CCN(Cc1cccc(S(=O)(=O)O)c1)c1ccc(C(=C2C=CC(=[N+](CC)Cc3cccc(S(=O)(=O)O)c3)C=C2)c2ccc(O)cc2S(=O)(=O)O)cc1
active: [11] 4.47 µM | [13] 3.55 µM | [14] 63.1 µM
inactive: [12]

N[C@H](C(=O)O)[C@@H]1[C@@H](C(=O)O)C1(F)F
inactive: [2] > 46 µM | [3] | [10] | [5] | [6]

COc1ccc2cc(C(C)C(=O)O)ccc2c1 (stereo unspecified)
inactive: [15] | [16] | [6]

Cc1ccc(S(=O)(=O)NCc2ccccc2)cc1
active: [9] 0.501 µM
inactive: [1] > 46 µM | [2] > 46 µM | [4] | [8] | [5] | [6]

CC(C)(C)c1ccc(C(=O)Nc2ccc(C(=O)OCc3cc(=O)n4ccsc4n3)cc2)cc1
inactive: [11]

O=C(Nc1cccc(C(=O)OCc2cc(=O)n3nc(C4CC4)sc3n2)c1)c1cccc(Cl)c1
active: [11] 56.2 µM
inactive: [12]

COc1cc2c(cc1OC)-c1cc3nc4ccccc4nc3n1C(C)(C)C2
active: [17] 12.6 µM
inactive: [1] > 46 µM | [2] > 46 µM | [4] | [5] | [6]

COc1cccc(NC(=O)/C=C\c2ccc(Cl)cc2)c1
active: [9] 1 µM | [18] 10 µM | [7] 12.6 µM
inactive: [1] > 46 µM | [2] > 46 µM | [4] | [8] | [19] | [5] | [6]
